# Hit rate of the full screen: of about 290,000 compounds, about 2,100 (0.72%) were called active. Not shown: some 4% with an inconclusive outcome. Calls come from the whole dose curve; as a rule, active = well fitted inhibition curve with a large enough effect; inconclusive = small, poorly fitted or top-dose-only effect, or effect the other way; inactive = flat fitted curve, though single readings scatter. Only a selection was taken, and actives are over-represented in it overall.
# Target: Fructose-bisphosphate aldolase (Giardia intestinalis (strain ATCC 50803 / WB clone C6)) (UniProt A8B2U2)
# Sequence (A8B2U2 whole entry, looked up): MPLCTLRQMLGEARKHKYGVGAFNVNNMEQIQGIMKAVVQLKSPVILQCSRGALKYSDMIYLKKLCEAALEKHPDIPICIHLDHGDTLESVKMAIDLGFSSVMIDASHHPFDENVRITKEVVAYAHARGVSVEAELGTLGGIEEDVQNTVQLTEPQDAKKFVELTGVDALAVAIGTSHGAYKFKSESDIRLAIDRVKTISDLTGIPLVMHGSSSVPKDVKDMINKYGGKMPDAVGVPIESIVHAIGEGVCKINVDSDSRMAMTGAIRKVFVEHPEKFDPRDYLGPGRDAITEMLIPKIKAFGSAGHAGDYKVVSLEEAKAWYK
# Test: qHTS Assay for Inhibitors of Fructose-1,6-bisphosphate Aldolase from Giardia Lamblia; note: nearly all actives have a fitted effect of over 55% in size
# Details: purified Giardia FBPA; series mostly up to 59.6 µM; activity, negative = inhibition: at the top concentration
# From the text: Assay Provider: Osnat Herzberg, University of Maryland
# The objective of this project is to obtain compounds that inhibit Giardia lamblia growth. G. lamblia is a human pathogen which afflicts impoverished nations; it is the most common cause of outbreaks of diarrhea in the United States. During the course of our study of potential drug targets in Giardia, we have identified the Class II (Zn2+ functions in electrophilic catalysis) fructose-1,6-bisphosphate aldolase (FBPA) as an excellent candidate for drug targeting. FBPA is a key glycolytic pathway enzyme, essential for G. lamblia survival. The human FBPA belongs to the Class I aldolases, which have a different substrate binding site structure and a radically different catalytic mechanism (employing a lysine-Schiff base intermediate). Therefore, affinity-based or mechanism-based inhibitors of the Giardia FBPA are expected not to interfere with the catalytic function of the human FBPA.
# A glyceraldehyde-3-phosphate dehydrogenase/triose phosphate isomerase/NAD/arsenate coupled assay was adapted to the 1536-well HTP format for use in the primary screen. This was done by coupling it to a diaphorase/resazurin/resorufin reaction that can be monitored by fluorescence (excitation, 544 nm; emission, 590 nm). Compounds identified in this screen will be further evaluated by coupling the glycerol-3-phosphate/triose phosphate isomerase/NADH assay to a phenazine methosulfate/tetranitroblue tetrazolium color reaction. False positives due to the dehydrogenases and diaphorase inhibition will be eliminated, and selectivity assay will triage inhibitors of mammalian triose phosphate isomerase and the Class I FBPA. G. lamblia FBPA inhibitors identified by the in vitro analyses will be examined for growth inhibition of Giardia trophozoites, and for cytotoxicity in human cells.
# Step,Parameter,Value,Description
# 1,Enzyme reagent,2 uL,40 nM FBPA
# 2,Compound,23 nL,3.68 nM-57.5 uM final concentration
# 3,Time,10 min,RT Incubation
# 4,Substrate/detection Reagent,2 uL,Substrate + enzyme coupling system + AmpLite Red kit
# 5,Time,20 min,RT Incubation
# 6,Detector,525 nm/598 nm (Fluorescence),ViewLux Fluorescence Read (Read 1)
# 1,Medium-binding black solid-bottom Kalypsys plates. FRD or Kalypsys dispenser, 2 uL of FBPA enzyme. Bottle kept at 4C.
# 2,Compound Library (10 mM ,1:5 dilution). Pin-transferred for a [final] range of 3.68 nM-57.5 uM.
# 4,FRD or Kalypsys dispenser, 2 uL of reaction mixture. Bottle kept at 4C and covered in foil to protect from light.
# 6,ViewLux Protocol 1194; Excitation filter wheel A (525/20 Pol; BODIPY TMR FP), Emission filter wheel B (598/25 S; BODIPY TMR FP S).
# Keywords: Fructose-bisphosphate aldolase, FBPA , Giardia lamblia , Giardia, HTS, Inhibitors
# % is set by controls: 0 for no effect and ±100 for the full control effect; potency is the fitted concentration of half-maximal effect.
SMILES,Potency,"activity, negative = inhibition"
CCOC(=O)C1(Cc2cccc(OC)c2)CCCN(C(=O)CCSC)C1 (stereo not drawn),–,-14.4% (inactive)
Cc1cc(C)c2c(=O)[nH]c(SCC(=O)Nc3ccc(Br)cc3)nc2n1,31.6 µM (active),–
CN1CCN(S(=O)(=O)c2ccc(NC(=S)NC(=O)C3CC3)cc2)CC1,–,1.96% (inactive)
COc1ccc2c3c(c(=O)oc2c1)C1O[C@](CCCCN2C(=O)c4ccccc4C2=O)(Cc2c1ccc1ccccc21)O3,–,-2.65% [at 12.9 µM] (inactive)
OCCN1CCN(C(=S)c2ccc(-c3ccccc3)cc2)CC1,11.2 µM (active),–
COc1cccc(C(=O)N2C[C@H]3C[C@@H](C2)c2cccc(=O)n2C3)c1,–,3.02% (inactive)
Cc1ccc(S(=O)(=O)NNC(=S)NC(C)(C)C)cc1,11.2 µM (active),–
Cc1c(C)c(C)c2[nH]c(=S)[nH]c2c1C,–,-0.981% (inactive)
Cc1ccc(CC2CC(=O)N(c3nc(C)cc(C)n3)C2=O)cc1 (stereo not drawn),–,3.28% (inactive)
CSc1ccc(S(=O)(=O)N2CCC(C(=O)NCCc3ccccc3)CC2)cc1,–,10.5% (inactive)
COc1ccc(C(=O)NNS(=O)(=O)c2ccc(C)cc2)cc1,–,-0.057% (inactive)
Clc1cccc(CN2COc3c(cc(Cl)c4cccnc34)C2)c1,17.7 µM (active),–
Brc1ccc(OCCn2ccnc2)cc1,–,0.307% (inactive)
COCCCNC(=S)NC(=O)c1ccccc1,–,0.0132% (inactive)
O=C(CN1CCN(Cc2ccccc2)CC1)Nc1ccc(F)c(F)c1,20 µM (active),–
COc1ccc(C2=Nn3c(nnc3-c3ccccc3O)SC2)cc1,–,5.11% (inactive)
COc1ccc(-c2csc(Nc3ccccn3)n2)cc1,–,-13.5% (inactive)
CSc1n[nH]c(=S)n1N,19.9 µM (active),–
Cn1nccc1/C=N\NC(=O)c1ccc(Cl)cc1,–,-7.24% (inactive)
COc1ccccc1/C=N/N1CCN(Cc2ccccc2Cl)CC1,–,-9.55% (inactive)
CC(C)CC(=O)N1CCN(Cc2cccc(Cl)c2)CC1,–,-21.7% (inactive)
C/C(=N\NC(N)=S)c1cccnc1,15.8 µM (active),–

SMILES,Potency,"activity, negative = inhibition"
Cc1cc(C)nc(N/N=C/c2ccc([N+](=O)[O-])o2)n1,28.2 µM (active),–
CSc1nnc(C2CCCN(CC(=O)Nc3ccccc3N3CCOCC3)C2)n1C(C)C (stereo not drawn),–,13.2% (inactive)
CCCCOC(=O)Nc1nnc(CC(=O)NCc2ccccc2)s1,–,-0.363% (inactive)
Cc1nc2cc(C(F)(F)F)ccc2n1CCNc1nc(-c2cc(Cl)c(N)c(Cl)c2)cs1,–,-7.4% (inactive)
Cc1cc(NC(=O)CCN2CCN(Cc3ccccc3)CC2)ccc1Br,–,-20.8% (inactive)
O=c1[nH]c(=S)[nH]c2[nH]c(=S)[nH]c12,12.6 µM (active),–
CN1CCN(CCCCOc2cccc3ccccc23)CC1,–,-18.8% (inactive)
COc1cc(NC(=O)C2=CC(c3ccc(C)cc3)=NS(=O)(=O)N2C)cc(OC)c1OC,–,-11.6% (inactive)
O=c1oc2ccccc2c(CNc2ccccc2)c1[N+](=O)[O-],–,8.39% (inactive)
C=CCOc1ccccc1/C=N/NC(=O)Cc1ccccc1,–,9.96% (inactive)
CC(=O)c1ccc(N2CCN(S(=O)(=O)c3ccc4c(c3)CC(=O)N4C)CC2)cc1,–,-5.35% (inactive)
COc1ccc(OC)c(Nc2nc(-c3ccc(O)c(O)c3)cs2)c1,8.89 µM (active),–
Cc1cccc(-c2nnc(SCC(=O)O)n2Cc2ccccc2)c1,15.8 µM (active),–
Cc1ccc(S(=O)(=O)N(CCCN(C)C)Cc2ccc3c(c2)OCO3)cc1,–,17.3% (inactive)
O=C(NCc1ccccn1)c1ccc2nc(-c3ccco3)c(-c3ccco3)nc2c1,2.81 µM (active),–
COc1ccc(CNC(=O)[C@H](Cc2c[nH]c3ccccc23)NC(C)=O)cc1OC,–,7.31% (inactive)
CC(NC(=O)Cn1cc(C(F)(F)F)cc(Cl)c1=O)c1ccccc1 (stereo not drawn),–,0.816% (inactive)
Cn1nccc1C(=O)N1CCCC(C(=O)c2ccc(Oc3ccccc3)cc2)C1 (stereo not drawn),–,3.18% (inactive)
COc1cc(C(=S)N2CCOCC2)cc(OC)c1OC(=O)c1ccc([N+](=O)[O-])cc1[N+](=O)[O-],–,-13.1% (inactive)
CNC(=O)C(=O)N/N=C/c1ccccn1,–,-28% (inactive)
COc1ccc(CCNCc2c(-c3ccccc3)n(C)c3ccccc23)cc1,–,-29.6% (inactive)
Cc1nnc(SCC2=C(C(=O)O)N3C(=O)C(NC(=O)Cn4nc(C)c(Cl)c4C)C3SC2)s1 (stereo not drawn),22.3 µM (active),–

SMILES,Potency,"activity, negative = inhibition"
O=C(N/N=C/c1ccco1)c1ccc(C(=O)N/N=C/c2ccco2)o1,–,-12.7% (inactive)
C=CCCN(C(Cc1ccccc1)C(=O)OC)S(=O)(=O)c1cc(Br)ccc1Br (stereo not drawn),–,1.34% (inactive)
CN1CCN(CCCCOc2ccccc2-c2ccccc2)CC1,19.9 µM (active),–
Cc1cc(C)nc(N/N=C/c2c(C)oc3ccccc23)n1,–,-26.2% (inactive)
O=C(COC(=O)Cc1ccc(F)cc1)Nc1cc(S(=O)(=O)N2CCOCC2)ccc1N1CCCC1,–,3.37% (inactive)
Cc1ccc(NC2(C#N)C(=O)Nc3ccccc32)cc1 (stereo not drawn),–,-29.3% (inactive)
Cc1ccc(OCc2n[nH]c(=S)n2-c2ccc(C)cc2)cc1,–,-0.791% (inactive)
C/C(=N\NC(=O)c1cccnc1)c1ccc(-c2ccccc2)cc1,–,-7.85% (inactive)
COc1ccc(-c2ccc(C3C4C=CCCC4(C)C(=O)N3Cc3ccccc3)c(F)c2)cc1OC (stereo not drawn),–,-2.7% (inactive)
Cc1cccc(-n2c(O)c(C=Nc3ccccc3N)c(=O)[nH]c2=O)c1,–,7.74% (inactive)
CC(C)NC(=O)C(=O)N/N=C/c1ccco1,–,-7.41% (inactive)
CC1CCCN(CCOCCOc2ccccc2-c2ccccc2)C1 (stereo not drawn),–,-28.2% (inactive)
O=c1[nH]c(=O)n(-c2ccccc2)c(O)c1C=NC12CN3CN(CN(C3)C1)C2,–,-0.226% (inactive)
Cc1cccc(NC(=S)NCCc2ccc(Cl)cc2)c1C,–,-7.76% (inactive)
COc1ccc(C2c3[nH]c4ccccc4c3C[C@H]3C(=O)N(CC(C)C)CC(=O)N23)c(OC)c1 (stereo partly drawn),–,8.11% (inactive)
CCCNC(=O)c1ccc(N2CCC3(CC2)CC(c2ccc(Cl)cc2)=NO3)c([N+](=O)[O-])c1,–,0.473% (inactive)
COc1ccccc1CN1CCN(C(=O)Cc2ccccc2)CC1,17.8 µM (active),–
COc1ccc(NC(=O)C(CC(C)C)NC(=O)C2CCC(C)CC2)cc1 (stereo not drawn),–,-1.41% (inactive)
CNC(=S)NNC(=O)c1cccn(Cc2ccccc2)c1=O,–,1.08% (inactive)
CC(C)CCNC(=O)c1ccc2c(Cl)c3c(nc2c1)CCC3,–,8.8% (inactive)
Cc1ccc(C(=O)NCC(=O)OCc2nnc(-c3ccccc3)o2)cc1,–,5.28% (inactive)
CC(CN1CCOCC1)OC(=O)c1ccc(C(C)(C)C)cc1 (stereo not drawn),–,-23.6% (inactive)

SMILES,Potency,"activity, negative = inhibition"
O=C(O)Cn1c(Cc2ccccc2)nc2ccccc21,28.2 µM (active),–
COc1cc(CN2CCN(Cc3ccc(C)cc3)CC2)c([N+](=O)[O-])cc1OC,5.61 µM (active),–
Cc1cccc(S(=O)(=O)N2CN(CC3CCCO3)c3nc4ccccc4nc32)c1 (stereo not drawn),–,1.71% (inactive)
O=C(NC(=S)N1C[C@H]2C[C@H](C1)c1cccc(=O)n1C2)c1ccc(F)cc1,7.94 µM (active),–
Cc1cc2[nH]ncc2cc1NC(=S)NC(=O)c1ccccc1,–,-10.8% (inactive)
COc1ccc(C(=O)NCCSc2ccccc2C)cc1,–,9.8% (inactive)
O=C(N/N=C/c1ccc(O)c2ccccc12)c1cccnc1,–,-1.74% (inactive)
CCCOc1ccc(-c2c(C(=O)N/N=C/c3ccco3)nnn2-c2nonc2N)cc1,–,7.42% (inactive)
CC[C@]1(c2ccccc2OC)C(=O)N(C(=O)OC)N1C(=O)OC,–,5.5% (inactive)
CCN(CC)Cc1c(C(=O)N/N=C/c2cccc(OCc3ccc(F)cc3)c2)nnn1-c1nonc1N,–,-21.4% (inactive)
CCOc1cccc(NC(=O)C2CCCN(S(=O)(=O)c3ccc(OC)cc3)C2)c1 (stereo not drawn),–,0.161% (inactive)
O=C(N/N=C/c1ccccn1)c1cccnc1,4.46 µM (active),–
O=C(Nc1cccc2ncccc12)C(Cl)(Cl)Cl,–,0.917% (inactive)
Cc1cc(F)ccc1NC(=S)NCCc1ccccc1,–,-4.77% (inactive)
Cc1cc(C)n(-c2ccc3nncn3n2)n1,–,0.189% (inactive)
CCOc1ccc(N(CC(=O)NCCc2ccc(F)cc2)S(=O)(=O)c2ccccc2)cc1,–,-4.82% (inactive)
Cc1noc(C)c1CCC(=O)N1CCCC(CO)(Cc2ccccc2)C1 (stereo not drawn),–,-4.45% (inactive)
COc1ccc(NC(=O)c2nc(-n3nc(C)cc3C)ccc2Cl)cc1Cl,–,18.5% (inactive)
CC1C(=O)N(Cc2ccccc2)c2ccccc2N1C(=O)c1ccccc1 (stereo not drawn),–,-14% (inactive)
N=c1ccccn1Cc1ccccc1,–,12.5% (inactive)
CCCOC1CCCN(C(=O)c2cc(COc3cncc(Cl)c3)on2)C1 (stereo not drawn),–,9.73% (inactive)
COC(=O)N1CCC2(CCCN(Cc3ccccc3OC)C2)CC1,–,5.48% (inactive)

SMILES,Potency,"activity, negative = inhibition"
Cc1ccccc1C(=O)N1CCC(C(=O)Oc2ccc(C#N)cc2)CC1,–,3.43% (inactive)
Cc1cccc(NC(=O)CSc2nc3[nH]ncc3c(=O)[nH]2)c1,–,-0.944% (inactive)
Cc1ccc(OCC(=O)Nc2ccc3oc(=O)ccc3c2)cc1C,–,10.4% (inactive)
O=C(CN1CCN(c2ccccc2)CC1)Nc1ccc(F)cc1,–,13.9% (inactive)
CCN(CC(=O)Nc1ccc(S(=O)(=O)N2CCCC2)cc1)CC(=O)Nc1cccc(OC)c1,5 µM (active),–
CCN(CC(=O)NC(=O)NCc1ccccc1)Cc1nc2ccccc2c(=O)[nH]1,17.7 µM (active),–
CC(=O)NC1CCN(CC(=O)Nc2nccs2)CC1,10 µM (active),–
CS(=O)(=O)N1CCc2cc(C(=O)Nc3ccccc3Br)ccc21,–,10.4% (inactive)
Cc1cc(S(=O)(=O)c2cc3ccc(O)c(C)c3oc2=O)ccc1F,–,9.55% (inactive)
CCNC(=O)N1CCCC(C(=O)c2ccc(-c3ccccc3)cc2)C1 (stereo not drawn),–,-6.72% (inactive)
CN=C1S/C(=C\c2ccc(Sc3ccc(Cl)cc3)o2)C(=O)N1C,–,-1.64% (inactive)
CN1C(=O)/C(=C\c2ccc(-c3ccccc3)o2)SC1=S,4.46 µM (active),–
O=C(CNC(=O)COc1ccccc1)NCCc1ccccn1,–,5.88% (inactive)
O=C(NCc1ccccn1)c1cc(Br)ccc1Cl,–,3.28% (inactive)
Cc1cnc(NC(=O)CSc2nnc(-c3ccccc3)n2Cc2ccccc2)s1,–,3.82% (inactive)
CSc1ccccc1NC(=O)c1ccc2c(c1)CCN2S(C)(=O)=O,–,-3.55% (inactive)
CCOC(=O)CSc1nnc(NC(=O)c2cccc(S(=O)(=O)N3CCCCC3)c2)s1,–,8.02% (inactive)
Cc1ccc(-n2c(SCC(=O)N3CCC(C(=O)O)CC3)nc3ccccc3c2=O)cc1C,–,20.7% (inactive)
C=CCc1c(C)nc2cc(-c3ccccc3)[nH]n2c1=O,–,-20.9% (inactive)
Fc1ccc(-c2ccc(NCCN3CCOCC3)nn2)cc1,–,-1.31% (inactive)
